In ChEMBL document CHEMBL4513216, “Probing the Open Global Health Chemical Diversity Library for Multistage-Active Starting Points for Next-Generation Antimalarials” (ACS Infect Dis, 2020):
The whole screen tested about 68,000 compounds, of which about 2,700 (4%) showed an effect of 50% or more. This is one part of a sample in which strong results are shown more often than they occur.

system: Plasmodium berghei; assay: Screen against P. berghei liver stage (PbLuc), transformed with Luciferase, at 2uM; assay type: functional, HepG2; settings: tested at 2 uM

SMILES	INHIBITION [%]
CCS(=O)(=O)Nc1cnn(Cc2cccc(F)c2)c1	3.58
CN(C)c1nccc(C2CN(c3cnccn3)CCO2)n1 (stereo not drawn)	57.47
CC(C)Oc1ccccc1CNC(=O)N(C)C(C)CS(C)(=O)=O (stereo not drawn)	-25.21
Cc1ccc(CN2CCn3c(CN(C)C(C)C)cnc3C2)s1	18.2
Cc1ncc(CNCC(=O)NC2CCCCC2)n1-c1ccccc1	21.97
Cc1cc(CN(C)C(=O)NCc2ccccn2)no1	26.62
CCN(C)S(=O)(=O)N1CCC(C(O)c2ccc(F)cc2)CC1 (stereo not drawn)	52.98
CC(C)C(=O)N1CCCC12CCCN(C(=O)c1ccno1)C2 (stereo not drawn)	8.34
COc1ccc(N2CCN(CC[C@H](O)c3ccccc3)CC2=O)cc1	17.28
O=C([C@H]1COC[C@H]2CN(c3ccncn3)C[C@H]21)N1CCCC1	53.55
CC(=O)NCC1CCC2(CCN(c3ncnc4oc(C)nc34)CC2)O1 (stereo not drawn)	-7.91
Cc1ccc(NC(=O)C2CSCN2C(=O)c2cccnc2)c(C)c1 (stereo not drawn)	-0.12
O=C(NCc1ccccn1)C1CN(c2nc3ccccc3s2)CCN1 (stereo not drawn)	56.21
CC1CN(CC(=O)NCc2ccc(F)cc2)CCN1c1nccs1 (stereo not drawn)	-4.29
CC(C1CC1)N(CC(=O)NCC(F)(F)F)C1CC1 (stereo not drawn)	54.02
CCc1ncncc1C(=O)N1CCCN(Cc2ccccc2C)CC1	-23.42
O=C(c1nc(Cc2c[nH]c3ccccc23)no1)N1CCOCC1	-33.88
O=C1CCCCCN1Cc1ncnn1Cc1c(F)cccc1Cl	29.98
CNC(=O)CS(=O)(=O)NC1CCC(C)CC1 (stereo not drawn)	7.46
OC(COCc1ccco1)CSc1nnc2ccccn12 (stereo not drawn)	76.82
Cc1cc(CNC2(CO)CCOCC2)ccc1Br	51.08
Cc1nn(C)c(N2CCOCC2)c1CNC1CCC(O)CC1 (stereo not drawn)	-5.7
Cc1nnc(C2CCN(C(=O)c3ccsc3)CC2)s1	7.68
COC1COC2(CCN(c3ccc(C#N)cc3)CC2)C1 (stereo not drawn)	-13.61
CC1CN(C)c2ccccc2CN1C(=O)c1cc(C#N)cn1C (stereo not drawn)	3.49
O=C(NCCOc1ccc(Cl)cn1)Nc1nccs1	50.61
CC(Cc1cccs1)NC(=O)CCn1cccn1 (stereo not drawn)	0.66

SMILES	INHIBITION [%]
COc1ccc2c(c1)c(C(=O)Nc1nnn[nH]1)cn2C(C)C	-2.44
O=S(=O)(CC1CC1)c1ncc(CN2CCSCC2)n1CC1CCCO1 (stereo not drawn)	65.76
Cc1ccc(OC2(C(=O)NC(C)Cc3ccsc3)CCNCC2)cc1 (stereo not drawn)	26.35
CCN(CC)S(=O)(=O)N1CCCC(c2ncc3c(n2)CCN(C)C3)C1 (stereo not drawn)	3.38
COc1ccc(OC2CCN(C(=O)CCc3n[nH]c(N)n3)CC2)cc1	-88.55
O=C(NC1CCCN(c2ncccn2)C1)c1ccoc1 (stereo not drawn)	36.98
Cc1nc(N2CCCC2C(=O)NC(C)(C)CO)nc2ccccc12 (stereo not drawn)	26.49
Cc1cnc(-c2nc(C3CCN(Cc4ccccc4O)CC3)no2)cn1	-10.49
Cn1ccnc1CN1CCN(Cc2ccc(C#N)cc2)CC1	-19.95
CN(Cc1noc2c1CCCC2)C(=O)C1CCOc2ccccc2C1 (stereo not drawn)	8.89
Cn1nc(C(C)(C)C)cc1NC(=O)Cn1ccnc1	-24.02
NCC1CCN(C2CCN(c3ccc(-c4ccco4)cc3)CC2)C1 (stereo not drawn)	74.44
Cc1nc(CNCC2CN(C)CCO2)cs1 (stereo not drawn)	-50.23
COC1CCN(CCNC(=O)NCC(C)c2cccc(C)c2)CC1 (stereo not drawn)	38.83
COc1cccc(C(=O)N2CCN(CC(O)c3ccccc3)CC2)c1 (stereo not drawn)	55.25
COc1cc(NC(=O)c2ccc(C)cc2C)c(C(=O)N(C)C)cc1OC	26.48
Nc1nc2nc(C3CCCN(C(=O)c4cnccn4)C3)ccc2s1 (stereo not drawn)	46.98
CCOc1ccc2[nH]c(=O)c(CN3CCN(S(N)(=O)=O)CC3)cc2c1	43.05
Fc1ccc(F)c(CN2CCC(c3cc4ncccc4cn3)CC2)c1	-20.28
C=Cc1ccc(C(=O)N2CCCC(Nc3ccc(OC)cc3)C2)cc1 (stereo not drawn)	19.42
CN1CCN(C(=O)NC2CCCC2)Cc2cccnc21	11.87
CCOC(=O)c1c(NC(=O)CN2CCN(C(C)=O)CC2)sc2c1CCC2	25.47
NS(=O)(=O)CCN1CCOC(c2ccsc2)C1 (stereo not drawn)	-10.36
CN(C)C1CC2(CCN(C(=O)c3csnn3)CC2)c2ccccc21 (stereo not drawn)	24.51
c1cc2c(cc1CN1CCC(Cc3noc(C4CC4)n3)CC1)OCCO2	1.52
O=C(C1CCCC1)N1CCC(c2ccnc(Nc3cnccn3)n2)C1 (stereo not drawn)	37.81
